# Data as given in ChEMBL document CHEMBL3988442, “University of Dundee, Small-Polar-MMV Screening Library” (2021).
# Out of some 69,000 compounds screened, about 420 (0.61%) showed an effect of 50% or more. The entries come from a sample that favours strong results as a whole.
# Biological target: T1, Histidine--tRNA ligase (Leishmania infantum) (UniProt A4I591)
# T1 sequence (whole entry): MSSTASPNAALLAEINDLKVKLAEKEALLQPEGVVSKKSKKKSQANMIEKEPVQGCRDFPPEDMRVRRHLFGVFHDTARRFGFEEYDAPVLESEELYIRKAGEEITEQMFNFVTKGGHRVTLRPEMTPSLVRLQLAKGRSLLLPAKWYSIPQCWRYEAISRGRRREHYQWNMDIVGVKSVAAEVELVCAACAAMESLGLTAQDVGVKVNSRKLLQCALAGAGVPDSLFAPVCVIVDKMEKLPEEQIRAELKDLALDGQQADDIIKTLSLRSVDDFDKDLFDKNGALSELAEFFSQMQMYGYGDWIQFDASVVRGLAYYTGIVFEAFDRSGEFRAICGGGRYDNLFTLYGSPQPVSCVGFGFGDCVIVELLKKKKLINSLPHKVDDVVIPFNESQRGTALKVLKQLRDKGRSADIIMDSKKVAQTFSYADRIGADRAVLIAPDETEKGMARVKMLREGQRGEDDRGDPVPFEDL
# Assay: Leishmania infantum Histidine tRNA synthetase (LdHisRS)
# Format: functional
# Set-up: scale not given: in the data most compounds retested in dose-response had high values
# Conditions: 30 µM
row,Compound,Percent Effect [%]
1,Cc1cc(C(=O)N2C[C@@H]3COC[C@]3(COCc3cccnc3)C2)no1,12.6
2,COC[C@@]12CC[C@@H](N3CCOCC3)C[C@H]1CCN(c1ncccc1Cl)C2,22.9
3,Cc1ccc(S(=O)(=O)N[C@H](CO)C(C)C)cc1N(C)C,53
4,Cc1ccc(N2CCc3sc(C(=O)NCCN4CCCC4)cc32)nn1,8.33
5,COCCN1C(=O)CC[C@]12CC[C@@H](NC(=O)c1cnccn1)CC2,-179
6,CCn1cc(-c2cc(-c3ccn(C)c3)nc(N)c2C#N)cc1C#N,10.4
7,Cn1cccc(NC(=O)N2CCC(CSc3ccccc3)C2)c1=O (centres undefined),78.1
8,O=C(Nc1c(N2CCCC2)cccc1N1CCCC1)c1cnccn1,30.8
9,CC(C)NC(=O)N1CC[C@H]2[C@H]1CCN2c1ncccn1,15.4
10,COCCN1CCCn2cnc(CNC(=O)N(C)C)c2C1,9.4
11,Cc1nc(COC[C@@H]2CC[C@H]3[C@H](CCN3C(=O)C3CC3)O2)cs1,14.7
12,CS(=O)(=O)NC1CCN(C(=O)c2ccc(F)cc2)CC1,28.1
13,CCn1nc2c(cc1=O)CN(CC1CCCCO1)CC2 (centres undefined),0
14,CCn1nc2c(cc1=O)CN(Cc1nnc(C3CC3)o1)CC2,22.6
15,CCn1nnc2c1C(COCCN(C)C)CN(Cc1ccco1)C2 (centres undefined),1.89
16,CNc1nc2c(s1)C(c1ccc(F)cc1Cl)CC(=O)N2 (centres undefined),7.5
17,O=C1NCCN1C1CCCN(Cc2coc(-c3cccs3)n2)C1 (centres undefined),13.4
18,O=C(c1ccco1)N1CC[C@@H]2O[C@@H](COCC3CCOCC3)CC[C@@H]21,-0.84
19,O=C(NC1CC1)[C@H]1C[C@H]2OCC[C@H]2N(Cc2ccc(F)cc2)C1,2.78
20,CCCSCC(=O)N1C[C@H]2CC[C@@H]1CN(c1ncccn1)C2,4.17
21,Cc1csc(NC(=O)CN2CCc3nn(C)c(=O)cc3C2)n1,24.2
22,CC(=O)N1[C@H](Cn2cncn2)C[C@@H]2CN(CC3CC3)CC[C@@H]21,11.1
23,Cc1nnc(NCCC(=O)NCc2ccccc2)c(C#N)c1C,31.5

row,Compound,Percent Effect [%]
1,CCn1cc(CNc2ccc(F)c(F)c2)cn1,3.54
2,COc1ccc(OC)c(C2CC(=O)Nc3nc(N4CCOCC4)sc32)c1 (centres undefined),102
3,Cc1noc(C)c1CN1CCO[C@H]2CN(C(=O)C3CCOCC3)C[C@H]21,7.96
4,CC(C)(C)c1cc(NC(=O)CN2CCc3cncnc3C2)on1,19.6
5,CCC1CN(CC(=O)NCCN2CCCC2)c2ccccc2S1 (centres undefined),31.5
6,Cc1[nH]ccc1C(=O)N1C[C@H]2CC[C@@H]1CN(S(=O)(=O)N(C)C)C2,16.1
7,O=C(C1CCC1)N1CCN(Cc2ccccc2F)[C@H]2CS(=O)(=O)C[C@H]21,23.3
8,CCN1CCc2cc(-c3cncn3CCNC3CCS(=O)(=O)C3)ccc21 (centres undefined),29.6
9,O=C(NCc1cccs1)[C@H]1CC[C@@H]2[C@@H](CCN2Cc2ccoc2)O1,12.5
10,Cn1nc2c(cc1=O)CN(Cc1coc(-c3ccccc3)n1)CC2,44.7
11,O=C(NC1CC1)[C@@H]1CCO[C@@H]2CCN(CCc3ccccc3)C[C@@H]21,15.1
12,CCn1nnc2c1C(COC)CN(Cc1cccs1)C2 (centres undefined),13.5
13,CN1CCN(c2cccc(NC(=O)NCc3csc(N(C)C)n3)c2)C1=O,64.7
14,O=C(c1ccccc1)N1CC[C@H]2C[C@@H](c3nnc(C4CC4)o3)O[C@@H]2C1,13.6
15,c1cnc(N2CCN(C3CCC[C@@H]4CN(CC5CC5)C[C@H]34)CC2)nc1 (some centres undefined),2.86
16,Cn1cc(NS(=O)(=O)c2ccc3c(c2)CCCC3)ccc1=O,41.8
17,CN1CCN(Cc2nnc(C3CCN(C(CO)CO)CC3)n2C)CC1,80.7
18,CN1C(=O)[C@H]2CC[C@@H]1CN(C(=O)Nc1ccccc1C(F)(F)F)C2,7.84
19,CN1CCO[C@@H]2CN(S(=O)(=O)c3ccc(F)cc3)CC[C@@H]2C1,17.9
20,CC(C)CC(=O)N1CC[C@H]2N(C)CC[C@@]2(C(=O)Nc2ccccc2)CC1,15.4
21,CNc1nc2c(s1)C(c1cc(Cl)ccc1F)CC(=O)N2 (centres undefined),42.5
22,COc1cnc(N2CCN(C)CC2)nc1-c1ccnn1C,13.7
23,Cc1ccnc(OC[C@]23COC[C@H]2CN(C(=O)C2=CCCCC2)C3)n1,5.56

row,Compound,Percent Effect [%]
1,CN1CCN(C(=O)[C@H]2C[C@@H]3CCN(c4ncc(F)cn4)C[C@@H]3O2)CC1,7.55
2,CC(=O)c1c(C)nn(CC(=O)Nc2ccc(Br)cc2)c1C,71.3
3,O=C(O)[C@]12CCCN(Cc3cccs3)C[C@H]1CN(c1ncccn1)C2,22.2
4,Cc1nc[nH]c1CNC1CC(=O)N(CCc2cccc(Cl)c2)C1 (centres undefined),7.45
5,O=C(NC[C@]12COC[C@H]1CN(Cc1nccs1)C2)c1ccsc1,0
6,CC1=N[C@@]2(CC[C@@H]3CN(CC(=O)N(C)C)C[C@@H]32)C(=O)N1CC1CC1,23.1
7,COCCN(C(=O)c1ccccn1)c1nc2c(s1)CCc1c-2cnn1C,101
8,CCN(Cc1ccc(O)c(C(=O)O)c1)CC1CCCO1 (centres undefined),16.4
9,Cc1cc(CNc2ccc3nc(C)sc3c2)no1,58.6
10,Cc1nnc(NCC(c2ccco2)N2CCCC2)c(C#N)c1C (centres undefined),60.3
11,c1cc(-c2ccc3c(c2)C2(CC3)CCN(c3nncs3)CC2)ccn1,74.2
12,Cc1noc(C)c1CNc1cccc(C(=O)N(C)c2ccccc2)c1,-0.855
13,O=S(=O)(C1CC1)N1CCO[C@H]2[C@H](OCCN3CCCC3)CC[C@@H]21,15.1
14,FC1(F)CCN(Cc2cccnc2)CC12CCN(c1ccccc1)C2 (centres undefined),57.3
15,CC(=O)N1CCN(C(=O)Cc2cnc(-c3c(Cl)cccc3Cl)s2)CC1,-1.1
16,CC(Nc1nc(-c2ccccc2)nc2c1CCNCC2)c1cccnc1 (centres undefined),16.4
17,COCCC(=O)N1CC[C@@H]2O[C@@H](C)C[C@H]2C1,15.3
18,CCCN1C[C@H]2CC[C@@H]1CN(c1nnc(C(C)C)s1)C2,-42.9
19,CSc1nc(N)cc(N2C[C@@H]3CC[C@H](C2)N(CC2CC2)C3=O)n1,24.7
20,Cc1nn(CCC#N)c(C)c1[C@@H]1C=C[C@@H](NCc2ccc(F)cc2)C1,25
21,CC(C)CN1C[C@H]2C[C@H](C(=O)N3CCCC3)[C@@H](C1)O2,13.2
22,CN(C)CCNC(=O)C1Cc2nc(-c3ccsc3)sc2N1CC1CC1 (centres undefined),22.2
23,CC(C)CN1C(=O)CO[C@@H]2CN(C(=O)N(C)C)C[C@H]21,8.77

row,Compound,Percent Effect [%]
1,COc1cccc2c1ccn2CC(=O)N1CCCC(C(=O)O)C1 (centres undefined),7.89
2,Cc1ccccc1CC(C)(C)NC(=O)CCOc1cccc(C(N)=O)c1,1.3
3,COc1ncc(-c2cc(-c3ccn(C)c3)nc(N)c2C#N)cn1,35.4
4,O=C(c1ccccc1)N1C[C@@H]2CCCO[C@@H]2[C@H](N2CCOCC2)C1,17.5
5,CC(C)n1nc2c(cc1=O)CN(c1ncnc3ccsc13)CC2,11.7
6,O=C(c1ccco1)N1C[C@@H]2OCCN(CCN3CCCC3)[C@@H]2C1,6.01
7,CN(C)CCn1c(=O)oc2ccc(NC(=O)N3CCCCCC3)cc21,59.8
8,Cn1nc2c(cc1=O)CN(c1ncnc3sccc13)CC2,100
9,c1ccc(-c2cc(CN3CCCC(Cn4cncn4)C3)on2)cc1 (centres undefined),8.55
10,CCCOCC1CCN(C(=O)Cn2cccc(OC)c2=O)C1 (centres undefined),97.4
11,CC(C)CCC(=O)Nc1ccc2oc(=O)n(CCN(C)C)c2c1,27.7
12,CC(C)c1cc(NC(=O)CN2CCc3nn(C)c(=O)cc3C2)on1,78.8
13,COc1cccc(-c2n[nH]c3c2CN(C(=O)c2cc(C)n(C)n2)CC3)c1,0
14,COc1ccc(NCc2ccccc2N2CCN(C(C)=O)CC2)cn1,24.7
15,Cc1cccc(NC(=O)c2[nH]nc(C(C)C)c2Br)n1,12.5
16,O=C(c1cccc(F)c1)N1CC[C@@H]2CN(c3ncccn3)CCO[C@@H]2C1,6
17,COCCN1C[C@@H]2CCCO[C@@H]2[C@H](NC(=O)c2cnccn2)C1,11.3
18,c1ccc(COC[C@H]2CC[C@H]3[C@H](CCN3Cc3ccccn3)O2)nc1,10
19,CC(C)n1nc2c(cc1=O)CN(c1nc3ccccc3s1)CC2,18.2
20,COc1cccc(CNc2nc(C)cc(C)n2)c1OC,21.9
21,Cc1cccc(S(=O)(=O)N2CC[C@H]3CO[C@H](CN(C)C)[C@H]3C2)c1,0.917
22,CCCN(C(=O)c1cccnc1)c1nc2c(s1)CCc1c-2cnn1C,101
23,O=C(c1ccccc1)N1C[C@@H]2CCCO[C@@H]2[C@H](N2CCCC2)C1,22.8

row,Compound,Percent Effect [%]
1,Cn1cccc1C(=O)N1CC[C@@H]2[C@@H]1CC(=O)N2CC1CCOCC1,19.3
2,Cn1cc(CCC(=O)N2C[C@@H]3CC[C@H](C2)N(Cc2ccccn2)C3)cn1,24.1
3,c1ccc(Oc2nccc3occc23)c(CN2CCCCC2)c1,23.7
4,CCS(=O)(=O)N1C[C@H]2C[C@H](C(=O)N(C)C)[C@@H](C1)O2,6.57
5,Cc1noc([C@H]2COC[C@H]3CN(C(=O)Cc4ccc(F)cc4)C[C@H]32)n1,9.62
6,COc1ccccc1C(=O)NC(c1ccccn1)[C@H]1CC[C@H](CN)CC1 (some centres undefined),88.4
7,CN(C)CCN1CCO[C@@H]2CN(C(=O)Cc3ccsc3)CC[C@@H]2C1,10
8,COC[C@@]12CCO[C@@H]1CCN(C(=O)CCc1ccccc1Cl)C2,12.9
9,Cc1cnc(CNCc2cnc(-c3ccccc3C)s2)cn1,11.7
10,Cc1cc(-c2nn(C)c(Cl)c2CN2CCOCC(O)C2)no1 (centres undefined),15.2
11,Cc1nc2c(c(N3CCN(c4ncccc4C(N)=O)CC3)n1)CCNC2,12.9
12,Cc1cc(CN2CCc3nn(C)c(=O)cc3C2)no1,45.5
13,Cc1cc(C(=O)Nc2cccn(Cc3ccc(F)cc3)c2=O)no1,20.4
14,Cc1cccc2c1nc(COCC(=O)O)n2-c1cnc(N)cn1,68.3
15,O=C1OCCN1CC(=O)N1C[C@H]2CC[C@@H]1CN(Cc1cscn1)C2,-18.2
16,Cc1cnc2n(c1=O)CC(C(=O)Nc1cccc3cccnc13)CS2 (centres undefined),67.3
17,O=C(c1nc2c(s1)CCCN2CC1CC1)N1CCOCC1,94
18,CC(C)c1nnc(NC(=O)N2CCN(C)CC2c2ccccc2)s1 (centres undefined),4.17
19,O=C(NCC1CCCO1)c1nc2c(s1)CCCN2Cc1ccccc1 (centres undefined),45.8
20,COCCNC(=O)[C@H]1CN(Cc2nccs2)C[C@H]2OCC[C@@H]12,15.2
21,Clc1cc(NCc2ccncc2)nc2[nH]ccc12,71.1
22,Cc1ccoc1C(=O)N1CC[C@@H]2O[C@@H](C)C[C@H]2C1,12.3
